Bioassay records as filed in PubChem.
Abeta yeast res = restores growth of yeast expressing A-beta42 peptide. yeast expressing A-beta42, growth rescue, OD600, 48 h; response scale: 0% DMSO, 100% iron-clioquinol control. Potency, µM (highest dose often 46.1 µM), most hits filed as activators. actives 0.063% (n = 410,000); also: nearly all actives have a fitted effect of over 55% in size
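Yeast growth medium received pinned compounds, then yeast cells expressing toxic A-beta were added; plates incubated at 30 C for 48 hr. Growth read as absorbance at 600 nm, normalized to DMSO and equimolar FeCl3 plus clioquinol controls.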
FUS suppressor = suppressors of FUS proteinopathy in yeast | S. cerevisiae FUS-expressing, growth rescue, OD600, 24 h | Potency, µM (highest dose often 76.6 µM), actives largely listed as activators | actives 0.24% (n = 390,000); also: nearly all actives have a fitted effect of over 55% in size
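Quantitative HTS measuring growth restoration of FUS-toxic yeast. Galactose-induced cells (OD 0.005) were exposed 24hr at 30C to compounds at several concentrations, then absorbance at 600 nm was recorded.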
aSyn rescue = alpha-synuclein toxicity inhibition in yeast; Yeast expressing alpha-synuclein, growth rescue, BacTiter-Glo, 24 h; Potency, µM (titrated, usually from 46.1 µM), actives largely listed as activators; actives 0.14% (n = 370,000); also: nearly all actives have a fitted effect of over 65% in size
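Screening used galactose-induced yeast with toxic alpha-synuclein levels, exposed to compound for 24 hr at 30 deg C. Cell growth, read with BacTiter-Glo luminescence, gave the measured signal.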
TDP43 rescue = rescues yeast growth from TDP-43 toxicity | AID 652104 | TDP-43 expressing yeast growth rescue, BacTiter-Glo, 24 h | Potency, µM (series often up to 46.1 µM), most hits filed as activators | actives 1.8% (n = 410,000); also: nearly all actives have a fitted effect of over 50% in size
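Yeast expressing TDP-43 (pregrown in raffinose, seeded at OD600=0.02 in galactose medium) exposed to compounds 24 hr at 30 deg C. Growth read by BacTiter-Glo luminescence; rescue of toxicity appears as increased signal.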
Of the large screens only hits and unclear results are named; the others gave an inactive call; ! = not confirmed by another sample. Compounds with a hit are over-represented: about 2.1% of the library has one in this group of screens. Calls follow the shape of the dose curve; as a rule, active = well fitted curve in the direction sought with a large enough effect; inconclusive = small, poorly fitted or top-dose-only effect, or another doubt; inactive = no such curve, though single readings can be large; an effect the other way counts as inactive or inconclusive.

C=CCC[C@@H](Cc1ccc(F)cc1)C(=O)OC[C@@H]1CCCN1C(=O)[C@H](CC=C)CC(=O)N[C@H](CO)Cc1ccccc1	FUS suppressor 20µM, aSyn rescue inconclusive, TDP43 rescue inconclusive
O=C(C1=C(O)/C(=C/c2ccc(O)cc2)CCC1)C(F)(F)F	TDP43 rescue 22µM
CNc1cc(C)c(C#N)c2nc3ccccc3n12	TDP43 rescue inconclusive
c1ccc2ncc(-n3cnnn3)cc2c1	none
O=C(CSc1ncc(-c2ccccc2)[nH]1)Nc1ccccc1	none
Cc1ccccc1NC(=S)c1nc2ccccc2[nH]1	Abeta yeast res inconclusive, TDP43 rescue 18µM
OC(c1ccccc1)c1nc(-c2ccc3c(c2)OCO3)cs1 (stereo unspecified)	aSyn rescue 11.2µM, TDP43 rescue 20µM
Cc1ccc(S(=O)(=O)N2CCC(C(=O)OCc3ccccc3)CC2)cc1C	none
O=C(CNS(=O)(=O)c1cccc(Cl)c1)OCc1csc(-c2ccccc2)n1	aSyn rescue inconclusive (no result: FUS suppressor)
COc1ccc2oc(=N)c(-c3nnc4n3CCCCC4)cc2c1	none (no result: aSyn rescue)
CC(C)n1ncc2c(C(=O)Nc3cccc(C#N)c3)cc(C3CC3)nc21	TDP43 rescue 22.4µM
S=C(NCCN1CCOCC1)N1CCN(c2cccc(Cl)c2)CC1	none
COc1ccc(CCC(=O)NCc2ccc3c(c2)CCN3C(=O)c2cccc(C)c2)cc1	FUS suppressor inconclusive, TDP43 rescue 25.1µM (no result: aSyn rescue)
CC(/C=N/n1c(COc2ccccc2)n[nH]c1=S)=C\c1ccccc1	TDP43 rescue 11.2µM (no result: aSyn rescue)
O=C(CCSCc1ccc(Cl)cc1)NCCc1ccccc1	none
Cc1nc2ccc(NC(=O)c3cccc(C(F)(F)F)c3)cc2o1	TDP43 rescue 11.2µM
Cc1cc(Nc2ccc(C)c(Cl)c2)n2nc(Cc3ccccc3)nc2n1	TDP43 rescue 22µM (no result: aSyn rescue)
Nc1ccc(C(=O)N/N=C/c2cccc(Oc3ccccc3)c2)cc1	TDP43 rescue 13µM
COc1ccc(-c2csc3ncnc(N4CCN(S(=O)(=O)c5cccs5)CC4)c23)cc1	TDP43 rescue 13µM
Cc1cccc2sc(N(Cc3cccnc3)C(=O)CCc3ccccc3)nc12	FUS suppressor inconclusive, TDP43 rescue inconclusive (no result: aSyn rescue)
COCCn1c(SCc2ccc(F)cc2)nc2ccccc2c1=O	TDP43 rescue 18µM
Cc1nc2ccccn2c1C(=O)CSc1ccc(Cl)cc1Cl	TDP43 rescue inconclusive
Cc1cc(C)nc(NC(=O)/C=C/c2ccccc2Cl)n1	none
CCCCOc1ccc(NC(=O)Nc2nnc(C)s2)cc1	aSyn rescue 1.26µM
COc1ccc(CNC(=O)CSCc2cnn(-c3ccccc3)c2-n2cccc2)cc1	TDP43 rescue inconclusive
Cc1cc(C(=O)OCn2nnc3ccccc3c2=O)c(C)o1	Abeta yeast res inconclusive, TDP43 rescue 14µM
O=C(Nc1nc(-c2ccccn2)cs1)C1CCCC1	Abeta yeast res inconclusive, TDP43 rescue 20µM
CCN(CC)S(=O)(=O)c1ccc(OC)c(NC(=O)C2CC(=O)N(c3ccc4c(c3)OCCO4)C2)c1 (stereo unspecified)	none (no result: FUS suppressor)
Cc1ccc(S(=O)(=O)Oc2ccccc2N2C(=O)C3C4CCC(C4)C3C2=O)cc1 (stereo unspecified)	none
COc1cc(C(O)c2nc(-c3csc4ccccc34)cs2)ccc1F (stereo unspecified)	Abeta yeast res inconclusive, aSyn rescue inconclusive, TDP43 rescue 20µM
CCc1c(C)sc(NC(=S)Nc2cccnc2)c1C(=O)OC	TDP43 rescue 25.1µM
COc1cccc(C(=O)NCCSCc2c(F)cccc2Cl)c1	TDP43 rescue 11µM
Cc1cccc(NCN2C(=O)C3C4C=CC(C4)C3C2=O)c1 (stereo unspecified)	TDP43 rescue 11µM
CCOc1ccc(C(C)NC(=S)NCc2ccc(Cl)cc2)cc1 (stereo unspecified)	Abeta yeast res inconclusive
CC(C)(C)c1ccc(OCCC(=O)OCC(=O)NC(=O)NC2CCCC2)cc1	none
COc1ccc(CN(C)C(=S)Nc2ccc(Cl)cc2)cc1	Abeta yeast res 11µM
O=C(c1ccc([N+](=O)[O-])s1)N1CCN(c2cccc(Cl)c2)CC1	none (no result: FUS suppressor)
Fc1ccccc1-c1nc(NCC2CC2)nc2ccsc12	TDP43 rescue 22µM
Cn1nc(C(=O)NCc2ccccn2)c2ccccc2c1=O	none
O=C(/C=C/c1ccc(F)cc1)NC(=S)NNC(=O)[C@H]1C[C@@H]1c1ccccc1	Abeta yeast res inconclusive, aSyn rescue 10µM, TDP43 rescue 6.31µM
CCC1=C2CC[C@H]3C(=O)N(CC)C(=O)[C@H]3[C@H]2[C@@]2(Cc3ccccc3)C(=NCc3ccccc3)OC(=O)N2C1=O	none
CC(C)(O)c1[nH]c2cc(C(F)(F)F)ccc2c1C(C)(C)O	Abeta yeast res inconclusive, TDP43 rescue 35.5µM
CC(C)Oc1ccc(F)cc1-c1cc(C(=O)N2CCc3ccccc3C2)[nH]n1	FUS suppressor inconclusive, TDP43 rescue 28µM
O=C(CSc1ccc(-c2cccs2)nn1)N1CCCCC1	TDP43 rescue 22.4µM (no result: FUS suppressor)
O=C(COCc1cc(-c2ccc3c(c2)OCO3)on1)N1CCN(c2cccc(C(F)(F)F)c2)CC1	TDP43 rescue 35.5µM!
COC(=O)c1ccc(CSc2nnc(-c3c[nH]c4ccccc34)n2-c2ccccc2)cc1	none
CC(C)C1C(=O)N(Cc2cn(CCC3OCCO3)nn2)CCS(=O)(=O)N1Cc1ccc(-c2ccncc2)cc1 (stereo unspecified)	none
C=Cc1ccc(CC2(C)C(=O)Nc3ccc(Cl)cc32)cc1 (stereo unspecified)	Abeta yeast res inconclusive, aSyn rescue inconclusive
N#C/C(=C\c1cccs1)Sc1nc2ccccc2s1	TDP43 rescue inconclusive (no result: FUS suppressor)
COc1ccc(NC(=O)/C=C/c2ccccc2)cn1	TDP43 rescue inconclusive
O=C(COc1ccc(Cl)cc1)NCC(c1ccco1)S(=O)(=O)c1ccc(Cl)cc1 (stereo unspecified)	TDP43 rescue 35.5µM (no result: aSyn rescue)
Cc1cccn2c(=O)c3cc(C(=O)N4CCCCC4)sc3nc12	TDP43 rescue 11µM
Cc1ccc(C2CCN(C(=O)Nc3ccccc3)C2)cc1 (stereo unspecified)	TDP43 rescue 10µM
Cc1cc(C)cc(NC(=O)N2CCCN(c3c(Cl)cncc3Cl)CC2)c1	none
O=[N+]([O-])c1cc(/C=N/O)ccc1Sc1ccccc1	TDP43 rescue 3.2µM
COc1cccc(Nc2nc(N)c([N+](=O)[O-])c(NCc3ccccc3)n2)c1	TDP43 rescue 25µM
Cc1c(C(=O)Nc2cccc(F)c2)cnn1-c1ccccc1	TDP43 rescue 10µM
O=C(O)CCCC(=O)NNC(=O)c1cccc(Br)c1	none
O=C(Cc1c(Cl)cccc1Cl)Nc1ccncc1Cl	TDP43 rescue 11.2µM
CCOC(=O)/C=C1\NC(=O)CS1	none
